# Source: PubChem
# PNC assembly inh: perinucleolar compartment assembly inhibition; PC3M PTB-GFP, PNC prevalence imaging, 16 h; active compounds read low; activity change (PNC), negative = inhibition, % at 10 µM; 140,000 compounds, 3.1% hits; AID 2417;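 active = readout at or below -70, meaning at least 70% loss of cells showing the perinucleolar compartment, a nuclear body marking cancer cells; inconclusive = readout between -30 and a set limit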;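 note: plate controls were DMSO wells for no effect and camptothecin positive control wells for full effect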
#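 PC3M cells stably expressing PTB-GFP, 750–1000 cells/well, treated 16 h at 37 °C with compound (23 nl of library stock), in duplicate. After paraformaldehyde fixation and Hoechst stain, imaged at 20x; PNC prevalence scored by image analysis.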
# ALOX12 inhib: inhibitors of human 12-lipoxygenase (ALOX12) | 150,000 compounds, 0.12% hits | purified 12-hLO, xylenol orange hydroperoxide absorbance | P18054 | Potency, µM (top dose mostly 57.1 µM), for inactives: at the top dose activity change, negative = inhibition, hits mostly inhibitors; active = well fitted inhibition curve with a large enough effect; inconclusive = small, poorly fitted or top-dose-only effect; note: potency is the fitted concentration of half-maximal effect; nearly all actives have a fitted effect of over 55% in size
#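 Purified human 12hLO (150 nM final) was preincubated with compounds for 15 min at room temperature in 25 mM Hepes pH 7.0, 0.01% Triton X-100, then reacted with 40 uM arachidonic acid for 30 min. Hydroperoxide was detected with ferrous iron/xylenol orange.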
# HPGD inh: blocks human HPGD enzyme activity; P15428; purified HPGD, NADH fluorescence kinetic, PGE2 substrate; Potency, µM, for the others: at the highest dose activity change, negative = inhibition, hits mostly inhibitors; 150,000 compounds, 4.3% hits; AID 894; note: potency is the fitted concentration of half-maximal effect
# Target sequence (P15428 whole entry, looked up): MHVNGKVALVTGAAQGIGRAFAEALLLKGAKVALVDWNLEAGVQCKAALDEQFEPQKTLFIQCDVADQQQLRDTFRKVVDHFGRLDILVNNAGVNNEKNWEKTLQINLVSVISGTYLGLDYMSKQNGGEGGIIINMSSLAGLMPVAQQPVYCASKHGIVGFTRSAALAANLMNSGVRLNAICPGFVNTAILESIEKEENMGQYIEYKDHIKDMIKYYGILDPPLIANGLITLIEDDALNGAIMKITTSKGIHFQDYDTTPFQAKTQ
#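 NADH formation kinetics: reaction with 30 uM PGE2 and 1 mM NAD+ (final), 20 nM enzyme, Tris-HCl pH 8 with Tween 20, after 15 min compound preincubation at room temperature. Fluorescence change, last versus first of five reads.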
# LMNA splice mod: LMNA splicing modulation | HeLa LMNA splicing GFP/RFP minigene ratio, 48 h | Potency, µM (titrated, usually from 46.1 µM), inactives show at the highest dose ratio change, negative = inhibition, hits mostly inhibitors | 200,000 compounds, 0.01% hits | AID 1487; active = well fitted inhibition curve with a large enough effect in the signal ratio, with a control signal flat, not every such curve was filed as active; inconclusive = small, poorly fitted or top-dose-only effect, or effect the other way, or a change in a side signal; the % refers to the signal ratio; note: potency is the fitted concentration of half-maximal effect
#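 Read-out is the ratio of GFP to DsRed2 object intensity, acquired by 488 nm laser-scanning cytometry on HeLa lamin A-EGFP minigene reporter cells. Compound incubation 48 hrs at 37 °C in Opti-MEM with 2% FBS; DMSO 0.5% final.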
# ALDH1A1 block: ALDH1A1 (human) enzyme inhibition; Purified ALDH1A1, NADH fluorescence, propionaldehyde substrate; Potency, µM (series often up to 75.3 µM), for the others: top-dose activity, negative = inhibition, actives largely listed as inhibitors; 220,000 compounds, 7.3% hits;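 note: potency is the fitted concentration of half-maximal effect; plate controls were no enzyme wells and a reference inhibitor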
# Target sequence (P00352 whole entry, looked up): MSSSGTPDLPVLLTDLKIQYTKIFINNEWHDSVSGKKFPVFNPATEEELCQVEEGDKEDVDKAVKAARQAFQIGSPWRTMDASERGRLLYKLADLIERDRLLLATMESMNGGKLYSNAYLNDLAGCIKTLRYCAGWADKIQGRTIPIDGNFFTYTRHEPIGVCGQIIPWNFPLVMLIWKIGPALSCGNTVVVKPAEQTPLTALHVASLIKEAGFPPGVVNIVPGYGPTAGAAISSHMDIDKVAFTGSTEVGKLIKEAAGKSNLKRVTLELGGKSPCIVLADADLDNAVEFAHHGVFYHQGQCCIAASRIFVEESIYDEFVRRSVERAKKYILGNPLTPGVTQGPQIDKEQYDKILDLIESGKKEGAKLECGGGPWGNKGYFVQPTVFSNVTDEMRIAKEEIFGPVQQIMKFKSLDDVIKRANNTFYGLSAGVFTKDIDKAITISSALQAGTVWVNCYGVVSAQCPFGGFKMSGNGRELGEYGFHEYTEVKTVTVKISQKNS
# Starred values were filed as active, the others as inactive; ? = inconclusive; nt = no result shown; ! = repeats disagree; [ ] = dose if it differs, or a comment. Sampled rows, rich in hits. Any-hit rate of the full collection: about 10%. Unless noted, calls come from the whole dose curve; as a rule, active = well fitted inhibition curve with a large enough effect (not every such curve was filed as active); inconclusive = small, poorly fitted or top-dose-only effect, or another doubt; inactive = no such curve, though single readings can be large or run the other way. Unless noted, % is set by controls: 0 for no effect and ±100 for the full control effect.
SMILES,PNC assembly inh,ALOX12 inhib,HPGD inh,LMNA splice mod,ALDH1A1 block
Cc1cc(/C=N/NC(=O)c2ccncc2)c(C)n1-c1ccccc1,?,-3.9%,-9.7%,-3.2%,?
Cc1cc(C)nc(SCc2ccc(C(=O)N/N=C/c3cccnc3)cc2)n1,nt,nt,nt,-19.0%[46 µM],15.7%
COc1ccccc1NS(=O)(=O)c1ccc(Cl)c(NC(=O)C(C)N2C(=O)c3ccccc3C2=O)c1 (configuration not stated),29.1,16.8%,-8.9%,4.9%,17.8µM*
O=[N+]([O-])c1ccc(Cl)c(/C=N/N2CCN(c3ccccc3)CC2)c1,7.2,-1.5%,-24.0%,20.7%,-3.8%
O=c1[nH]c(-c2ccccc2O)nc2ccccc12,nt,nt,2.82µM*,nt,-6.3%
O=C(Nc1ccncc1)c1ccc2c(c1)OCCO2,17.1,-2.7%,-8.4%,?,-4.0%
O=c1oc2cc(Oc3ccc(C(F)(F)F)cc3[N+](=O)[O-])ccc2c2c1CCC2,25.1,1.3%,?,-0.7%,15.8µM*
O=C1N=C(N2CCOCC2)S/C1=C/c1ccc(-c2ccc(F)cc2)o1,nt,nt,nt,?,-1.1%
COc1ccc(O)c(C(=O)c2cc(C#N)c(=O)n(CC3CCCO3)c2)c1 (configuration not stated),-3.7,-8.7%,-28.4%,?,25.1µM*
CC(C)c1cc(C(=O)Nc2cc(Cl)ccc2O)no1,-4.7,-8.1%,5.62µM*,?,2.7%
Cc1ccc(C(=O)Nc2nc(=O)n(C)s2)cc1,28.9,-0.7%,-0.2%,23.7%,0.7%
COc1ccc(NC(=O)C(C)n2nc(-c3ccc(C)c(C)c3)ccc2=O)cc1OC (configuration not stated),nt,nt,nt,1.6%[46 µM],nt
Cc1nnc(N2C(=O)C(O)=C(C(=O)c3ccco3)C2c2ccc(F)cc2)s1 (configuration not stated),-12.7,15.0%,-7.2%,-7.1%,-9.1%
COc1ccc(C(=O)Nc2sc(C(=O)N(C)C)c(C)c2C#N)cc1[N+](=O)[O-],33.5,-5.0%,-25.7%,4.3%,?
O=c1c(N=Nc2ccc(O)cc2)c(-c2ccccc2)[nH]n1-c1ccc([N+](=O)[O-])cc1,nt,nt,nt,-28.8%[46 µM],-13.4%
COc1ccc2c(=O)c3c(=O)n(Cc4ccco4)c(-c4ccco4)nc3oc2c1,9.7,-12.7%,22.4µM*,5.8%,?
Cn1c(=O)c2c(nc(CN3CCOCC3)n2CCCc2ccccc2)n(C)c1=O,-1.7,1.4%,-4.1%,-5.4%,-4.8%
COc1ccc(OC)c(NC(=O)CN(C)S(=O)(=O)c2ccc(C(=O)N3CCOCC3)s2)c1,nt,nt,nt,-1.3%[46 µM],nt
CN1CCC(CNC(=O)c2ccc(Cc3nc4ccccc4[nH]3)cc2)CC1,nt,-0.4%,-7.1%,nt,-4.1%
COc1ccc(OC)c(-n2c(-c3ccc(C)cc3)n[nH]c2=S)c1,-2.3,-3.6%,?,3.0%,17.8µM*
CS(=O)(=O)Nc1cccc(-c2ccc3ncnc(Nc4ccccc4)c3c2)c1,nt,nt,nt,?,-3.5%
CN(c1ccccc1)c1ccc(/C=C(\C#N)c2nnc3n2CCCCC3)cc1[N+](=O)[O-],-90.8*,-3.4%,nt,?,?
O/N=C/c1cc(Br)cc(Br)c1OCc1ccccc1,17.2,-9.1%,14.1µM*,-5.7%,11.0%
CC1=C(CC/C(C)=N/NC(N)=S)C(C)(C)CCC1,?,-5.8%,-19.0%,7.5%,28.2µM*
COC(=O)c1ccccc1N(C)S(=O)(=O)c1cc2c3c(c1)CC(=O)N3CCC2,nt,nt,nt,9.0%[46 µM],nt
SMILES,PNC assembly inh,ALOX12 inhib,HPGD inh,LMNA splice mod,ALDH1A1 block
COc1ccc2cnn(-c3ccc(C)cc3)c(=O)c2c1OC,-17.8,-1.7%,25.1µM*,-5.1%,?
O=C1c2ccccc2C(Nc2ccc(F)c(Cl)c2)N1Cc1ccco1 (configuration not stated),3.8,-10.2%,?,?,?
CCOC(=O)CNS(=O)(=O)c1ccc(C(=O)O)cc1,23.3,4.3%,-6.9%,-0.9%,-0.8%
CCN=C(Nc1ccc2c(c1)OCO2)SC1CC(=O)N(c2ccccc2F)C1=O (configuration not stated),-16.6,-5.1%,-5.2%,?,17.8µM*
Clc1ccc(Nc2ccc(NCc3ccccc3)nn2)cc1,3.1,-6.6%,5.62µM*,?,-9.8%
COc1cc(C2c3sc(=O)[nH]c3SC3C4CCC(C4)C23)ccc1O (configuration not stated),114.6,-12.1%,-4.5%,0.7%,?
COc1ccc(OC)c(CNC(=O)c2cc(S(=O)(=O)N3CCC(C)CC3)cn2C)c1,nt,nt,nt,-13.8%[46 µM],nt
O=C(NC1CCCCC1)C(c1ccc2ncccc2c1)N(Cc1ccccc1)C(=O)c1cccs1 (configuration not stated),38.3,-1.5%,-5.5%,-1.0%,?
CCC1=NC(c2ccc(OC)cc2OC)N(O)C1(C)C (configuration not stated),12.6,-23.8%,-11.2%,-7.7%,8.91µM*
O=C(NNC(=S)Nc1cccc(Cl)c1)c1ccccc1OC(F)F,-9.7,-3.6%,-12.0%,?,25.1µM*
Cc1nc(CC(=O)c2ccc(O)cc2O)cs1,?,-12.1%,-18.0%,-11.6%,-2.3%
CCN(C(=O)COC(=O)/C=C/c1cccc([N+](=O)[O-])c1)c1ccccc1,nt,nt,nt,nt,14.1µM*
O=C(CN1CCN(c2ncccn2)CC1)N1CCCc2c1c(=O)oc1ccc(O)cc21,13.3,28.5%,-11.5%,5.2%,0.794µM*
C=CCOC(=O)N[C@H](/C(C(=O)OC)=C(\C)NCc1ccccc1)c1ccc(C)cc1,nt,nt,-12.9%,nt,-1.7%
COc1cccc2c1C(=O)c1c(O)c3c(c(O)c1C2=O)C[C@@](O)(C(C)=O)C[C@@H]3O[C@H]1C[C@H](N)[C@H](O)[C@H](C)O1,-114.6*,3.3%,-15.4%,?,?
CN1CCN(S(=O)(=O)c2ccc(NC(=S)NC(=O)c3ccccc3)cc2)CC1,15.9,-1.0%,?,6.2%,25.1µM*
CN(Cc1ccccc1)S(=O)(=O)c1cccc2cccnc12,?,12.4%,22.4µM*,3.3%,8.91µM*
CCOc1ccc(CSCCNC(=S)Nc2ccccc2)cc1,-92.0*,?,-9.6%,?,2.7%
O=C(CSc1nc2ccc([N+](=O)[O-])cc2s1)c1ccc2ccccc2c1,nt,1.7%[11.4 µM],-4.2%,nt,11.2µM*!
CCN(C(=O)CSc1nc2nc(C)cc(C)n2n1)c1ccccc1,19.4,-4.9%,14.1µM*,-6.5%,?
CCc1cccc(NC(=O)Cn2cc(C(=O)c3ccncc3)c(=O)c3cc(C)c(C)cc32)c1,nt,nt,nt,-14.4%[46 µM],nt
C/C(=N/OCO/N=C(\C)c1ccccc1)c1ccccc1,-16.1,-1.6%,-4.8%,?,-1.5%
CCc1nc(N)c(C#N)c(-c2cccc3ccccc23)c1C,-100.0*,1.1%,-24.5%,-3.5%,7.6%
O=C(CN1CCCCCCC1)N/N=C/c1ccccc1F,?,-6.2%,31.6µM*,1.3%,?
O=C(CCC(=O)N1CCN(S(=O)(=O)c2ccc3ccccc3c2)CC1)Nc1cc(Cl)cc(Cl)c1,nt,nt,nt,nt,-7.4%
C[C@H](N)CCCC(C)(C)O,nt,1.0%[25.6 µM],-6.7%,-7.9%,7.7%[20.9 µM]
CC(C)CCN1C(=O)c2ccc(-c3nc4ccccc4c(=O)o3)cc2C1=O,10.5,7.4%,?,11.1%,7.08µM*
CCn1c2ccccc2c2nnc(NN)nc21,30.0,-5.7%,-16.3%,?,15.8µM*
COc1ccccc1OCCCCOc1ccccc1C(C)=O,-10.4,-1.0%,-7.6%,?,7.4%
